# FBW7 act = human FBW7 E3 ligase activation, primary screen; Q969H0; AlphaScreen FBW7–phospho-cyclin E peptide binding, activator screen; normalized activity (activation), % at 26.1 µM; 0.13% of 650,000 active; in the data active means normalized activity above about 1.9%;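 further: purified mutant Fbw7 with reduced substrate affinity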
# GPR151 ag = activates the human receptor GPR151. 1% of 650,000 active. activation, % at 11.2 µM. PathHunter beta-arrestin GPR151 cells, luminescence; in the data active means activation above about 4.9%;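 further: 0% = median of compound wells and 100% = cells with positive control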
# Target sequence (Q8TDV0 whole entry, looked up): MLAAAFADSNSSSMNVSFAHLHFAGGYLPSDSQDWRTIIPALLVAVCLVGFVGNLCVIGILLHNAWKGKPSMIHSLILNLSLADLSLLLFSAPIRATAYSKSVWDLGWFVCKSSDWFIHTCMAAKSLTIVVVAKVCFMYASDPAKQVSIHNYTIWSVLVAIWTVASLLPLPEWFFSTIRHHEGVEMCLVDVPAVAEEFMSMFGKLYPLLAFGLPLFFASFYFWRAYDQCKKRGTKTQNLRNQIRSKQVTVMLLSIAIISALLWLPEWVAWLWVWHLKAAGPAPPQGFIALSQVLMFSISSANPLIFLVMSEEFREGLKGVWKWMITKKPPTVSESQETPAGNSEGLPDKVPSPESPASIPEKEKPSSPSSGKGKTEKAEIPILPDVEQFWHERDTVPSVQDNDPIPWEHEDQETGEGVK
# TEAD-YAP inh = TEAD-YAP interaction inhibition | HEK-TIYL cells, TEAD-Gal4/YAP UAS-luciferase luminescence | inhibition, % at 9.12 µM | 1.4% of 640,000 active | AID 1259422; in the data active means inhibition above about 32%;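 further: 0% = median of test compound wells and 100% = reference inhibitor wells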
# MITF inh = blocks human microphthalmia-associated transcription factor; O75030; AlphaScreen MITF homodimerization, bead proximity signal; inhibition, % at 2.6 µM; 0.91% of 650,000 active; in the data active means inhibition above about 50%;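 further: 0% = vehicle wells with protein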
# MITF confirm = human MITF inhibition, confirmation | shares compounds with MITF inh | AlphaScreen MITF homodimerization, biotin/His-MITF beads | inhibition, % at 2.6 µM | 16% of 4,700 active;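 active means inhibition above a cutoff derived from the DMSO control wells, cut at about 28% in these data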;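 further: 0% = MITF dimer wells with DMSO only; inhibitors lower the bead chemiluminescence by keeping MITF from dimerizing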
# AlphaScreen DR = AlphaScreen optical interference, dose response counter-screen; 6% of 480 active; shares compounds with MITF inh; IC50, µM; AlphaScreen optical interference counterscreen, cell-free; call rule not given here
# AlphaScreen intf2 = counter-screen: compounds optically interfering with AlphaScreen; shares compounds with MITF inh; LysRS AlphaScreen counterscreen, signal interference, triplicate; inhibition, % at 2.6 µM; 7.6% of 4,700 active; AID 1259376;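 active means inhibition above a cutoff derived from the DMSO control wells, cut at about 30% in these data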
# Starred values were filed as active, the others as inactive; x = not tested or not shown; ! = not active in a repeat. A selection: hits, their analogues and other compounds. The true share with any hit is near 3.4%.
SMILES,FBW7 act,GPR151 ag,TEAD-YAP inh,MITF inh,MITF confirm,AlphaScreen intf2,others
c1ccc(CN2CCN(C3CCCCCC3)CC2)nc1,0.5,-0.6,3.9,66.9*,-9.2,14.6,
CSc1ccc(CN2CCN(Cc3cccc4ccccc34)CC2)cc1,-0.1,0.6,-7.8,74.4*,14.2,19.8,
COc1ccc(OC)c(/C=N/NC(=O)c2[nH]ncc2Br)c1,0.5,-1.7,-33.2,12.3,x,x,
Cc1ccc(-c2nc(C#N)c(N3CCN(C(=O)c4ccc(Cl)cc4)CC3)o2)cc1,0.1,2.8,-5.4,68.2*,-10.6,-2.2,
COc1ccc(CNC(=O)c2cc(-c3cn[nH]c3)ccc2NC(=O)C2COc3ccc(OC)cc3C2)cc1 (configuration not stated),-0.1,0.2,-7.9,9.1,x,x,
O=C(CNCCN1CCCCC1)Nc1ccc(N2CCCC2)cc1,-0.2,-0.4,-6.0,82.7*,14.8,61.0*,
N=C1SCC(=O)N1c1ncc(Cc2ccccc2)s1,-0.5,-1.5,4.2,59.4*,10.4,42.6*,
COc1ccc(C2c3[nH]c4ccccc4c3CCN2C(=O)CNC(C)=O)c(C)c1C (configuration not stated),0.0,-0.5,3.9,-6.6,x,x,
C=CCn1c(SCc2ccccc2)nc2sc3c(c2c1=O)CCCCC3,0.0,-0.9,6.3,10.1,x,x,
CCCOc1ccc(/C=C2/C(=O)ON=C2C)cc1OCC,-0.1,-0.9,2.5,41.9,x,x,
COc1ccc(CCNc2ncnc3sc(C(=O)N4CCC[C@H]4C(N)=O)c(C)c23)cc1,-0.2,-1.0,-4.8,-0.1,x,x,
CCN(CC)CCCCCn1c(C)cc(=O)n(C)c1=O,0.0,-1.2,5.7,36.3,x,x,
N#C/C(=C\c1ccc(O)c(O)c1)C(=O)Nc1ccccc1,-0.3,-3.2,-6.7,-11.2,x,x,
CSc1nnc2c(n1)OC(c1cccc(Cl)c1)Nc1ccccc1-2 (configuration not stated),0.5,-1.5,-4.0,7.8,x,x,
COc1cccc(CN2CCC(CNc3ccc(-c4ccncc4)cc3)C2)c1 (configuration not stated),0.0,-2.0,-6.0,62.8*,61.4*,11.8,AlphaScreen DR=>6.48
CC(C)(C)NC(=O)C(=O)NNC(=O)c1ccc([N+](=O)[O-])cc1[N+](=O)[O-],0.9,-2.0,-11.0,65.9*,-21.8,1.3,
O=C(Nc1cc(Cl)cc(Cl)c1)C1(c2cccs2)CCOCC1,0.0,1.9,0.0,-2.5,x,x,
Cc1ccc2oc(-c3ccc(Cl)c(NC(=O)Cc4ccccc4)c3)nc2c1,0.3,-1.5,3.8,5.1,x,x,
CCOc1ccccc1NC(=O)C1=C(C)NC(=O)NC1c1ccc(Br)cc1 (configuration not stated),0.2,1.1,0.0,1.4,x,x,
CC(=O)N(Cc1cc2cc3c(cc2[nH]c1=O)OCCO3)CC1CCCO1 (configuration not stated),-0.1,-0.4,3.3,19.3,x,x,
COc1ccc(C(=O)N2CCN(C3CCCC(C)C3)CC2)cc1 (configuration not stated),0.1,0.9,6.5,51.9*,4.2,11.2,
O=C(OC1CCCC1=O)c1ccc(N2CCCC2=O)cc1 (configuration not stated),0.0,-1.7,-20.9,62.4*,44.4*,9.6,AlphaScreen DR=>7.22
COCCCNCCOCCOc1c(C)cc(Cl)cc1C,-0.3,2.1,-11.1,71.5*,-10.8,-6.5,
Oc1ccccc1CNC12CN3CN(CN(C3)C1)C2,-0.2,1.3,-2.6,-8.5,x,x,
COc1ccc(C2Nc3ccccc3NC3=C2C(=O)CC(c2ccccc2)C3)cc1OC (configuration not stated),0.0,1.1,2.6,57.1*,12.6,13.6,
SMILES,FBW7 act,GPR151 ag,TEAD-YAP inh,MITF inh,MITF confirm,AlphaScreen intf2,others
COc1ccccc1CN1CCN(Cc2cccc3ccccc23)CC1,-0.3,-1.9,6.6,85.5*,3.8,11.8,
NC(=O)c1ccccc1NC(=S)NC(=O)/C=C/c1ccco1,-0.1,0.8,41.2*,53.8*,69.9*,-0.5,AlphaScreen DR=>6.48
COc1cc(CN2CCCCCCC2)cc(OC)c1O,0.3,0.2,-3.3,22.4,x,x,
CN(C)c1ccc(NC2CC(=O)N(c3ccc(O)cc3)C2=O)cc1 (configuration not stated),-0.5,1.9,11.9,71.2*,30.3*,31.0*,
FC(F)(F)c1ccc(Cn2cnc3c(NCc4ccccc4)nc(-c4ccc(N5CCOCC5)nc4)nc32)cc1,-0.1,1.4,10.9,7.3,x,x,
Oc1ccc(Cn2cnc3ccccc32)c2cccnc12,-2.0,-0.1,51.4*,95.2*,96.1*,100.6*,
CN(C)CCS(=O)c1cc(-c2cn[nH]c2)ccc1NC(=O)[C@@H]1Cc2cc(F)ccc2CN1 (some centres not stated),1.9*!,-0.1,0.7,74.9*!,68.4*,7.7,AlphaScreen DR=>6.48
CC(=O)c1cccc(Nc2nc(-c3cc4c(ccc5ccccc54)oc3=O)cs2)c1,-0.3,1.3,0.4,3.7,x,x,
COC(=O)CCCC[C@H]1SC[C@H]2NC(=O)N[C@]21O,-0.8,0.5,-1.7,84.5*,107.3*,92.4*,
S=c1nc2ccccc2c2[nH]c3ccccc3n12,0.0,-1.3,-8.5,56.2*,-7.3,2.1,
COc1ccc(Nc2c(-c3ccc(C)cc3)c(=O)c2=O)cc1,0.0,0.5,-5.5,-8.4,x,x,
c1ccc(COc2ccccc2OCCNCCN2CCOCC2)cc1,-0.1,-1.1,6.4,65.6*,-5.7,11.2,
CN(Cc1ccccc1)C(NC(=O)c1ccco1)C(=O)c1ccccc1 (configuration not stated),0.1,-0.2,-6.2,15.1,x,x,
COc1ccc(Nc2nc(Cl)c(C(F)(F)F)c(Cl)c2Cl)cc1,0.2,1.7,-1.8,13.1,x,x,
O=C(c1cccnc1)N1CCN(CC2CC=CCC2)CC1 (configuration not stated),0.6,-0.4,5.5,70.8*,-6.8,-4.9,
CCc1cc2c(NCc3ccccc3)ncnc2s1,0.1,1.9,17.3,-20.9,x,x,
O=C(NCCc1ccc(O)cc1)c1cccc(-c2cccs2)c1,0.2,1.0,4.4,51.9*,40.7*,4.4,AlphaScreen DR=>6.26
NC(=O)C1CCN(Cc2ccc(Cl)c(Cl)c2)CC1,0.3,-0.5,4.7,53.2*,-1.9,3.2,
c1ccc(CN2CCN(C3CCCCC3)CC2)nc1,0.7,-2.3,5.0,59.9*,12.1,9.9,
Cc1ncc(CO)c(/C=N/NC(=O)c2ccc(Cl)cc2O)c1O,0.0,0.9,-1.8,60.2*,9.2,31.9*,
O=S(=O)(NCc1cccs1)c1cccc2nsnc12,-0.1,0.3,5.8,-11.5,x,x,
COc1cc2c(cc1OC)C(c1[nH]c(C(=O)O)c(C)c1Br)NCC2 (configuration not stated),0.2,-0.5,10.1,12.3,x,x,
Cc1cccc(CC(=O)Nc2cnn(-c3cccc(C(=O)N4CCCO4)c3)c2)c1,-0.2,-0.4,5.0,-11.7,x,x,
COc1ccc(CN2CCN(C(=O)c3cccc4ccccc34)CC2)cc1OC,-0.1,0.7,-1.7,44.3,x,x,
COc1ccc(OC)c(CNCc2c(C(=O)O)n(Cc3cccc(F)c3)c3ccccc23)c1,-0.2,1.0,20.9,5.9,x,x,
O=C(O)c1c2c(nc3ccc(S(=O)(=O)N4CCC(C(=O)O)CC4)cc13)CCC2,0.1,0.5,-8.1,67.5*,31.0*,0.8,AlphaScreen DR=>6.48
Cc1ncc(CO)c(/C=N/NC(=O)c2ccc([N+](=O)[O-])cc2Cl)c1O,-0.2,-0.6,10.3,67.1*,13.3,96.4*,
